Screening results: PubChem, several laboratories
phage Ecoli inh: E. coli growth loss with phage present; growth absorbance; inhibition, % at 11.9 µM; 0.26% of 360,000 active; in the data active = inhibition above about 11%
E coli growth-1: inhibitors of Escherichia coli growth | OD600, 23 h; stronger effect = lower value | OD600 absorbance (test concentration not listed) | 0.21% of 330,000 active | AID 1053175;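 active = OD600 absorbance below the run mean of sample wells minus 3.6 SD, in any replicate, cut at about 0.56 in these data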
E coli growth-2: bacterial growth inhibition, counter-screen for AddAB inhibitors | 0.27% of 330,000 active | AID 449728 | inhibition, % at 11.9 µM | E. coli V3065 growth, OD600 absorbance, 18 h;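 active = inhibition above the campaign's mean inhibition across all tested compounds plus 3 SD, cut at about 9.9% in these data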;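 also: uninfected addAB+ strain grown without phage in ampicillin broth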
Tat transport: E. coli Tat transport inhibition. E. coli MC4100 TorA-mCherry Tat export, fluorescence. inhibition, % at 10 µM. 0.036% of 340,000 active;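 active = mean replicate inhibition at least 50% and at least half of replicates individually reaching 50%; inconclusive = only one of the two criteria met; inactive = neither criterion met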;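 also: exported cargo escapes ClpAP degradation while cytoplasmic cargo is degraded and loses fluorescence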
AddAB inh: less growth of phage-infected E. coli with AddAB | AID 435030 | 0.29% of 330,000 active | E. coli expressing H. pylori AddAB, absorbance growth | inhibition, % at 11.9 µM; in the data active = inhibition above about 12%
Of the large screens only hits and unclear results are named; the others gave an inactive call; ! = not active in a repeat. Compounds with a hit are over-represented: about 0.51% of the library has one in this group of screens.

O=C(COc1c(Br)cc(Br)c2cccnc12)N1CCCCC1	none
Cc1noc(C)c1COC(=O)c1cccc(S(=O)(=O)N2CCOCC2)c1	Tat transport 53.3
O=C(CNCc1ccccc1Cl)Nc1cc(S(=O)(=O)N2CCOCC2)ccc1Cl	none
Fc1ccc(NC(=S)Nc2ccc(Cl)cc2)cc1	E coli growth-1 0.52
CCN(c1ccccc1)S(=O)(=O)c1ccc(Cl)c(C(=O)O)c1	E coli growth-1 0.552
Oc1c(Cl)cc(CN2CCOCC2)c2cccnc12	E coli growth-1 0.522
CC(C)CC(C(=O)O)N1C(=O)C2C3CC(C2C1=O)C1C(c2ccccc2)c2sc(=O)[nH]c2SC31 (configuration not stated)	E coli growth-1 0.506
O=C1Nc2ccccc2C(=O)N2C1C1C(=O)N(Cc3ccccc3)C(=O)C1C2c1ccc(F)cc1 (configuration not stated)	none (no result: phage Ecoli inh, E coli growth-2, Tat transport, AddAB inh)
Cc1nc2ccccn2c1C(O)=C1C(=O)C(=O)N(CCN2CCOCC2)C1c1ccncc1 (configuration not stated)	none (no result: phage Ecoli inh, E coli growth-2, Tat transport, AddAB inh)
CC(=O)c1ccc(NS(=O)(=O)c2ccc(N)cc2)cc1	none
NC(N)=N/N=C/c1ccccc1Cl	E coli growth-2 13.4 (no result: E coli growth-1)
CC(=O)OCC1=C(C(=O)O)N2C(=O)C(NC(=O)C(C)Cn3nc(C)c(Cl)c3C)C2SC1 (configuration not stated)	none
CC1(C)c2ccccc2N2CCC(=O)NC21C=Cc1ccco1 (configuration not stated)	none (no result: phage Ecoli inh, E coli growth-2, Tat transport, AddAB inh)
Cc1noc(NS(=O)(=O)c2ccc(NC(=O)CCn3c(=O)oc4ccccc43)cc2)c1C	E coli growth-2 10
COC(=O)c1ccc2c(c1O)C(=O)c1ccccc1C2=O	none
Cc1cccc(NC(=S)N/N=C/c2ccc([N+](=O)[O-])s2)c1	E coli growth-2 19.2, AddAB inh 14.7 (no result: E coli growth-1)
Cc1cc(C)nc(NS(=O)(=O)c2ccc(NC(=O)Cn3c(=O)oc4ccccc43)cc2)n1	none
CC1CN(C(C)CO)C(=O)Cc2cc(NC(=O)NC3CCCCC3)ccc2OC1CN(C)S(=O)(=O)c1ccccc1 (configuration not stated)	none (no result: phage Ecoli inh, E coli growth-2, Tat transport, AddAB inh)
O=C1CCNCCN1C(CO)c1ccccc1 (configuration not stated)	none (no result: phage Ecoli inh, E coli growth-2, Tat transport, AddAB inh)
Cc1ccc(Nc2cc(C)nn2-c2nc(C)cc(=O)[nH]2)cc1	E coli growth-1 0.49 (no result: phage Ecoli inh)
CCC(C)C(N)C1=NC(C(=O)N[C@@H](CC(C)C)C(=O)N[C@H](CCC(=O)[O-])C(=O)N[C@H](C(=O)N[C@H]2CCCCNC(=O)[C@H](CC(N)=O)NC(=O)[C@@H](CC(=O)[O-])NC(=O)[C@H](Cc3cnc[nH]3)NC(=O)[C@@H](Cc3ccccc3)NC(=O)[C@H]([C@@H](C)CC)NC(=O)[C@@H](CCCN)NC2=O)[C@@H](C)CC)CS1.[Zn+2] (some centres not stated)	Tat transport 54 (no result: phage Ecoli inh, E coli growth-1, E coli growth-2, AddAB inh)
O=c1oc(C2(O)CCCCC2)cc2ccc(C=Cc3ccc(F)cc3)cc12	none (no result: phage Ecoli inh, E coli growth-2, Tat transport, AddAB inh)
Cc1nn(C(C)C(=O)NC2C(=O)N3C(C(=O)O)=C(CSc4nnnn4C)CSC23)cc1Cl (configuration not stated)	E coli growth-1 0.431
C=CC1=C(C(=O)O)N2C(=O)C(NC(=O)C(=NOCC(=O)O)c3csc(N)n3)C2SC1 (configuration not stated)	E coli growth-1 0.062 (no result: phage Ecoli inh, E coli growth-2, Tat transport, AddAB inh)
O=C(Nc1ccc(Cl)cc1)Nc1ccc(S(=O)(=O)Nc2ncccn2)cc1	none
Cc1cc(C)n(CC(=O)NC2C(=O)N3C(C(=O)O)=C(CSc4nnc(C)s4)CSC23)n1 (configuration not stated)	E coli growth-1 0.19
C=CCc1cccc(C=NNC(=O)CCC(=O)Nc2ccc(C)cc2)c1O	none (no result: phage Ecoli inh, E coli growth-2, Tat transport, AddAB inh)
O=c1oc(Nc2cccc(F)c2)nc2ccccc12	none
CCC(C)(C(=O)NC1CCCCC1)N(Cc1cccs1)C(=O)c1ccccn1 (configuration not stated)	none
Cc1cc(C(F)F)nn1CC(=O)NC1C(=O)N2C(C(=O)O)=C(CSc3nnnn3C)CSC12 (configuration not stated)	E coli growth-1 0.187
CCN(CC)c1ccc(C=NNC(=S)NCc2ccccc2)c(O)c1	none (no result: phage Ecoli inh, E coli growth-2, Tat transport, AddAB inh)
Cc1ccc2nc(SCC(=O)Nc3ccc4c(c3)OCCO4)[nH]c2c1	none
O=C(O)c1ccccc1NC(c1ccccc1)c1ccc2cccnc2c1O (configuration not stated)	none (no result: E coli growth-1, E coli growth-2, AddAB inh)
CC12CCC(C(=O)N(CSC(=S)NN=Cc3ccccc3)C1=O)C2(C)C (configuration not stated)	none (no result: phage Ecoli inh, E coli growth-2, Tat transport, AddAB inh)
Cc1cc(Cl)ccc1NC(=S)NCCC(c1ccccc1)c1ccccc1	E coli growth-2 13.2
COc1ccc(NC(=O)CSc2ccc(-c3ccccn3)nn2)cc1OC	none
CC(C(=O)NC1C(=O)N2C(C(=O)O)=C(CSc3nnnn3C)CSC12)n1cc(Br)cn1 (configuration not stated)	E coli growth-1 0.508
C[n+]1c2n(c3ccccc31)N=C(c1ccccc1)CS2	none
N#CC(C#N)=NNc1ccc([N+](=O)[O-])cc1	E coli growth-1 0.33
Nc1nc(Nc2cccc(F)c2)nc2ccccc12	E coli growth-1 0.47
O=C(NN=Cc1ccc(OC(=O)c2ccccc2Cl)cc1)c1cc(O)cc(O)c1	none (no result: phage Ecoli inh, E coli growth-2, Tat transport, AddAB inh)
O=C(Nc1ccc([N+](=O)[O-])cc1Cl)c1cc(Cl)ccc1O	E coli growth-1 0.448
CC(=O)NS(=O)(=O)c1ccc(N)cc1	E coli growth-2 10.2!
Cn1nc(-c2ccc(Cl)cc2)nc2c(=O)n(C)c(=O)nc1-2	E coli growth-1 0.48 (no result: phage Ecoli inh)
O=[N+]([O-])c1ccc(Sc2cccc[n+]2[O-])c2nonc12	phage Ecoli inh 60, E coli growth-1 0.086, Tat transport 139 (no result: E coli growth-2, AddAB inh)
Oc1c(CN2CCc3ccccc3C2)cc(Cl)c2cccnc12	E coli growth-1 0.429 (no result: phage Ecoli inh)
CCN(CC)CCNS(=O)(=O)c1ccc(C(=O)NN)cc1	none
CN(C)c1ccc(/C=N\NC(=S)SCN2C(=O)C3CCC(C)(C2=O)C3(C)C)cc1 (configuration not stated)	E coli growth-2 15 (no result: E coli growth-1)
COC(=O)c1cccc(C23CC4(C2)C(CN(Cc2cccnc2)C4c2ccccc2)C3c2ccc(Cl)nc2)c1 (configuration not stated)	none (no result: phage Ecoli inh, E coli growth-2, Tat transport, AddAB inh)
CC(C)CC(CN(N=O)C(Cc1ccccc1)CN(C)N=O)N(CCc1ccccc1)N=O (configuration not stated)	none (no result: phage Ecoli inh, E coli growth-2, Tat transport, AddAB inh)
Cc1ccc(C(=O)NN=Cc2cc(Br)c(Br)o2)cn1	none (no result: phage Ecoli inh, E coli growth-2, Tat transport, AddAB inh)
COC(=O)c1ccc(C=NOCC(=O)Nc2cc(F)ccc2F)cc1	E coli growth-1 0.526 (no result: phage Ecoli inh, E coli growth-2, Tat transport, AddAB inh)
CC(=O)OCC1=C(C(=O)O)N2C(=O)[C@@H](NC(=O)CSc3ccncc3)[C@H]2SC1	E coli growth-1 0.22 (no result: E coli growth-2, AddAB inh)
NC1=C(Br)C(=O)c2ncccc2C1=O	phage Ecoli inh 35.1 (no result: E coli growth-1, E coli growth-2, AddAB inh)
CC1(C)SC2C(NC(=O)C(N)c3ccccc3)C(=O)N2C1C(=O)OC1OC(=O)c2ccccc21 (configuration not stated)	none (no result: phage Ecoli inh, E coli growth-2, Tat transport, AddAB inh)
Cc1ccc(Nc2cc(C)nn2-c2nc(C)cc(C)n2)cc1	none
COc1cccc(NC(=O)CN(C)C(=O)CC2CCCCC2)c1	none (no result: E coli growth-2, AddAB inh)
O=c1[nH]c(=O)n(C2CC(O)C(CO)O2)cc1F (configuration not stated)	E coli growth-1 0.0625 (no result: phage Ecoli inh, E coli growth-2, Tat transport, AddAB inh)
O=C(Nc1nc2c(Cl)cccc2s1)c1ccc([N+](=O)[O-])o1	E coli growth-1 0.496
O=C(Nc1ccccc1C(=O)NC1CC1)c1ccc([N+](=O)[O-])o1	phage Ecoli inh 15.7 (no result: E coli growth-2, AddAB inh)
Fc1cccc(NC(=S)Nc2ccc(Br)cc2)c1	E coli growth-1 0.486
O=C1CC(c2ccc(S(=O)(=O)NC3CC3)cc2)CN1 (configuration not stated)	none
